The test system of one test is Staphylococcus aureus. Conditions: Concentration 20 uM; ASSAY_TEST Inhibition of Bacterial Growth; detection method Absorption (OD600); MEDIA CAMHB; plate type 384well; NBS; CORNING #3640; time 18 hr.
The test system of the next test is Escherichia coli. Conditions: Concentration 20 uM; ASSAY_TEST Inhibition of Bacterial Growth; detection method Absorption (OD600); MEDIA CAMHB; plate type 384well; NBS; CORNING #3640; time 18 hr.

Molecules are shown by their SMILES. Measured potencies and affinities stand elsewhere.

Turning to `CNCC[C@H](Oc1cccc2ccccc12)c1cccs1.Cl` [DULOXETINE HYDROCHLORIDE], the Inhibition with Staphylococcus aureus is listed as -17.99%; in the test on Escherichia coli it was 4.45%.

For `O=S(=O)([O-])CCS.[Na+]` [MESNA], the Inhibition is 2.58% with Staphylococcus aureus and -2.71% in the test with Escherichia coli.

Regarding `CNCC[C@@H](Oc1ccccc1C)c1ccccc1.Cl` [ATOMOXETINE HYDROCHLORIDE], the Inhibition is reported as -21.69% in the test on Staphylococcus aureus and 5.13% in the test on Escherichia coli.

For `COCC1=C(C(=O)OC(C)OC(=O)OC(C)C)N2C(=O)[C@@H](NC(=O)/C(=N\OC)c3csc(N)n3)[C@H]2SC1` (stereo not given in full) [CEFPODOXIME PROXETIL], the Inhibition is -13.09% in the test on Staphylococcus aureus and 5.31% in the test with Escherichia coli.

As to `COc1ccccc1OCC(O)CN1CCN(CC(=O)Nc2c(C)cccc2C)CC1.Cl.Cl` (stereo not given) [RANOLAZINE HYDROCHLORIDE], the Inhibition in the test with Staphylococcus aureus was 15.16%; in the test on Escherichia coli, -4.15%.

Consider `C[C@H](N[C@@H](CCc1ccccc1)C(=O)O)C(=O)N1CCC[C@H]1C(=O)O` [ENALAPRILAT ANHYDROUS], for which the results for the Inhibition with Staphylococcus aureus and in the test on Escherichia coli were -5.3% and 7.09%, respectively.

For the compound `Nc1ncnc2c1ncn2[C@@H]1O[C@H](CO)C[C@@H]1O.O`, the values for the Inhibition in the test on Staphylococcus aureus and in the test on Escherichia coli were 7.37% and 1.02%, respectively.

As for `Cc1cccc(Nc2ccncc2S(=O)(=O)NC(=O)NC(C)C)c1` [TORSEMIDE], the results for the Inhibition in the test on Staphylococcus aureus and with Escherichia coli were 4.19% and 6.8%, respectively.

For `COCCCC/C(=N\OCCN)c1ccc(C(F)(F)F)cc1.O=C(O)/C=C\C(=O)O` [FLUVOXAMINE MALEATE], the Inhibition in the test on Staphylococcus aureus is 7.49%; in the test with Escherichia coli, 3.58%.

As for `CNC(=C[N+](=O)[O-])NCCSCc1ccc(CN(C)C)o1.Cl` [RANITIDINE HYDROCHLORIDE], the Inhibition in the test with Staphylococcus aureus was -17.46%; in the test with Escherichia coli, 4.52%.

Turning to `COc1nc(C)nc(Cl)c1NC1=NCCN1.Cl` [MOXONIDINE HYDROCHLORIDE], the values for the Inhibition in the test on Staphylococcus aureus and in the test with Escherichia coli were -14.16% and 3.63%, respectively.

Take `CC(=O)CCCCn1c(=O)c2c(ncn2C)n(C)c1=O` [PENTOXIFYLLINE]: the Inhibition in the test on Staphylococcus aureus is 15.42%; in the test with Escherichia coli it was 2.27%.

As for `CC(=O)O[C@]1(C(C)=O)CC[C@H]2[C@@H]3C=C(C)C4=CC(=O)CC[C@]4(C)[C@H]3CC[C@@]21C` [MEGESTROL ACETATE], the Inhibition is reported as 14.19% with Staphylococcus aureus and 0.92% with Escherichia coli.

With `Cl.c1ccc(CC2=NCCN2)cc1` [TOLAZOLINE HYDROCHLORIDE], the Inhibition in the test on Staphylococcus aureus is 7.13%; with Escherichia coli, 4.19%.

In the case of `Cc1cccc(C)c1NC(=O)C1CCCCN1C.Cl` (stereo not given) [MEPIVACAINE HYDROCHLORIDE], the Inhibition with Staphylococcus aureus stood at 10.78%; with Escherichia coli, 6.74%.

Turning to `Cl.NC[C@H]1CC[C@H](C(=O)Oc2ccc(CCC(=O)O)cc2)CC1` [CETRAXATE HYDROCHLORIDE], the Inhibition is 14.3% with Staphylococcus aureus and -0.51% in the test on Escherichia coli.

On to `CC1(C)O[C@@H]2C[C@H]3[C@@H]4CCC5=CC(=O)C=C[C@]5(C)[C@@]4(F)[C@@H](O)C[C@]3(C)[C@]2(C(=O)CO)O1` [TRIAMCINOLONE ACETONIDE], for which the results for the Inhibition in the test on Staphylococcus aureus and in the test with Escherichia coli were 7.65% and 3.69%, respectively.

Take `CN(C)CC[C@@H](c1ccc(Br)cc1)c1ccccn1.O=C(O)/C=C\C(=O)O` [DEXBROMPHENIRAMINE MALEATE]: the Inhibition was 4.45% in the test with Staphylococcus aureus and 5.01% in the test with Escherichia coli.

On to `Cl.O=C1CN2Cc3c(ccc(Cl)c3Cl)N=C2N1` [ANAGRELIDE HYDROCHLORIDE], for which the Inhibition was determined as 11.06% in the test on Staphylococcus aureus and 7.21% in the test on Escherichia coli.

Take `CC(=O)[C@@]1(O)CC[C@H]2[C@@H]3C[C@H](C)C4=CC(=O)CC[C@]4(C)[C@H]3CC[C@@]21C`: the Inhibition in the test with Staphylococcus aureus is on record as 8.66%; in the test with Escherichia coli, -5.84%.

In general, Inhibition refers to the change of the read-out against control, counted positive when it falls.
